Hits are enriched below; roughly 10% of the tested compounds scored in any of these assays.
Luc counter: Counterscreen for Luciferase (Kinase-Glo TM) Inhibition | hit rate 0.28% among 200,000 | Potency, µM (doses to about 38.3 µM), for inactives: at the top dose activity change, negative = inhibition, actives largely listed as inhibitors | Kinase-Glo luciferase, ATP luminescence, 8 min | Luciferin 4-monooxygenase (Photuris pensylvanica), Q27757; active = well fitted inhibition curve with a large enough effect; inconclusive = small, poorly fitted or top-dose-only effect; note: potency is the fitted concentration of half-maximal effect; nearly all actives have a fitted effect of over 60% in size
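Inhibition of Kinase-Glo luciferase light generation was assessed at 10 uM ATP in pH 7.2 imidazole buffer, with luminescence measured after eight minutes at ambient temperature.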
HPGD inh: qHTS Assay for Inhibitors of HPGD (15-Hydroxyprostaglandin Dehydrogenase). Potency, µM, without a hit: at the highest dose activity change, negative = inhibition, actives largely listed as inhibitors. hit rate 4.3% among 150,000. AID 894, 2007. purified HPGD, NADH fluorescence kinetic, PGE2 substrate; note: potency is the fitted concentration of half-maximal effect
Target sequence (P15428 whole entry, looked up): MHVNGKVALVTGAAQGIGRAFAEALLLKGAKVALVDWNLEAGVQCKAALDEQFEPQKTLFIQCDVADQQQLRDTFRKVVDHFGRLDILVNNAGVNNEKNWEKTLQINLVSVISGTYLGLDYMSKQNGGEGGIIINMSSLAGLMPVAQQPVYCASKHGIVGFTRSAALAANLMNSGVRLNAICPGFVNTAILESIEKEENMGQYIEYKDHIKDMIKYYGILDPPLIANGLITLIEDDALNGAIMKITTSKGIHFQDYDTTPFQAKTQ
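20 nM HPGD preincubated 15 min at room temperature with compound in 50 mM Tris-HCl pH 8, 0.01% Tween 20. Started with 1 mM NAD+ and 30 uM prostaglandin E2; NADH fluorescence (360/450 nm) read 5 times over 30-s intervals, last minus first.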
ALDH1A1 inh: qHTS Assay for Inhibitors of Aldehyde Dehydrogenase 1 (ALDH1A1); Aldehyde dehydrogenase 1A1 (Homo sapiens), P00352; Purified ALDH1A1, NADH fluorescence, propionaldehyde substrate; Potency, µM (top dose mostly 75.3 µM), without a hit: at the highest dose activity, negative = inhibition, actives largely listed as inhibitors; hit rate 7.3% among 220,000; AID 1030, 2008;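 note: potency is the fitted concentration of half-maximal effect; plate controls were no enzyme wells and a reference inhibitor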
Target sequence (P00352 whole entry, looked up): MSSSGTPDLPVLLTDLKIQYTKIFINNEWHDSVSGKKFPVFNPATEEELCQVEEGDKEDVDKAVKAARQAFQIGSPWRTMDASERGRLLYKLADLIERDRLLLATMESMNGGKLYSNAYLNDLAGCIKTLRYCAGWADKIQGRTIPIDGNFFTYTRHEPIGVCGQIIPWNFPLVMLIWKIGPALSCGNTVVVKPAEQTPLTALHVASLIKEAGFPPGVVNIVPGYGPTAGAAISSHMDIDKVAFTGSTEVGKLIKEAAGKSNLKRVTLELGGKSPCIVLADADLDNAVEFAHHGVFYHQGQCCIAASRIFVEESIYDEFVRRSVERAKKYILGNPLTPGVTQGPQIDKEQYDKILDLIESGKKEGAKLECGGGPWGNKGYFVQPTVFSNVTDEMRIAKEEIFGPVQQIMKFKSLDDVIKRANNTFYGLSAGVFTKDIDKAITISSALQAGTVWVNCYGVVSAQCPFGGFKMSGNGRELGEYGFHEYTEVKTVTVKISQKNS
LMNA splice mod: qHTS Assay for Modulators of Lamin A Splicing; HeLa LMNA splicing GFP/RFP minigene ratio, 48 h; AID 1487, 2009; hit rate 0.01% among 200,000; Potency, µM (top dose mostly 46.1 µM), inactives show at the highest dose ratio change, negative = inhibition, most hits filed as inhibitors; active = well fitted inhibition curve with a large enough effect in the signal ratio, with a control signal flat, not every such curve was filed as active; inconclusive = small, poorly fitted or top-dose-only effect, or effect the other way, or a change in a side signal; the % refers to the signal ratio; note: potency is the fitted concentration of half-maximal effect
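S3 HeLa cells stably expressing lamin A-EGFP splicing minigene plus DsRed2, 600 cells/well, 48 h compound exposure at 37C. Laser-scanning cytometry; analysed as GFP (500-530 nm)/RFP (575-640 nm) total intensity ratio; 0.5% DMSO vehicle.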
PNC inhibitor: High Content Assay for Compounds that inhibit the Assembly of the Perinucleolar Compartment; activity change (PNC), negative = inhibition, % at 10 µM; hit rate 3.1% among 140,000; PC3M PTB-GFP, PNC prevalence imaging, 16 h; hits give low values;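 active = readout at or below -70, meaning at least 70% loss of cells showing the perinucleolar compartment, a nuclear body marking cancer cells; inconclusive = readout between -30 and a set limit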;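 note: plate controls were DMSO wells for no effect and camptothecin positive control wells for full effect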
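Compounds are pinned in duplicate onto adhered PC3M cells stably expressing GFP-tagged PTB and incubated 16 h at 37 C. Cells are then fixed, nuclei stained with Hoechst, and PNC-positive cells counted.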
Starred values were filed as active, the others as inactive; ? = inconclusive; . = not tested or not shown; [ ] = another dose, or the depositor's remark. Unless noted, calls come from the whole dose curve; as a rule, active = well fitted inhibition curve with a large enough effect (not every such curve was filed as active); inconclusive = small, poorly fitted or top-dose-only effect, or another doubt; inactive = no such curve, though single readings can be large or run the other way. Unless noted, % is set by controls: 0 for no effect and ±100 for the full control effect.

SMILES | Luc counter | HPGD inh | ALDH1A1 inh | LMNA splice mod | PNC inhibitor
O=C(c1cc(C(F)(F)F)cc(C(F)(F)F)c1)N1CCC2(CC1)CCN(c1ccncc1)CC2 | -2.1% | -6.1% | 12.6% | . | .
COCc1cc(C)nc(OCC(=O)N/N=C/c2ccc(-c3cc([N+](=O)[O-])ccc3C)o2)c1C#N | 1.1% | -24.6% | -6.9% | -13.0% | -6.5
COc1ccc(CCNC(=O)C23CN(Cc4ccccc4)CC2C(c2ccc([N+](=O)[O-])cc2)=NO3)cc1 (stereo not drawn) | 3.5% | -22.7% | 15.8µM* | -4.3% | 40.9
CC1Cc2nc(SCC(=O)NC3CCCCC3)n(C)c(=O)c2S1 (stereo not drawn) | -4.1% | 39.8µM* | -102.2% | 19.8% | -28.4
Cn1c(SCC(=O)N/N=C/C=C/c2ccccc2[N+](=O)[O-])nc2ccccc21 | 2.1% | -5.4% | ? | -23.6% | 12.6
CCN(CC)CCN1C(=O)C(O)=C(C(C)=O)C1c1ccc(OC)c(OC)c1 (stereo not drawn) | -5.2% | -17.9% | 17.8µM* | -2.2% | 31.7
CCN1CCN(C(=O)c2cc(-c3cccnc3)nc3ccc(Br)cc23)CC1 | 1.9% | -23.5% | -9.3% | -8.2% | -106.8*
COc1cc(/C=C(\C#N)C(=O)N2CCOCC2)ccc1OCc1ccccc1 | 2.6% | . | -14.5% | . | .
Clc1ccc(CN2CCCN(Cc3ccc(Cl)cc3)C2c2cc3ccccc3c3ccccc23)cc1 | -6.8%[7.66 µM] | -15.3% | 14.2%[13.5 µM] | . | .
O=C1CN(S(=O)(=O)c2ccc(Cl)cc2)CC(=O)N1CCc1ccccc1 | -4.1% | -7.5% | 7.2% | 3.5% | 48.0
CCCCC(CC)C/C=C1\CC(C(=O)OCC)Oc2ccccc21 (stereo not drawn) (tested in a mixture with another compound) | 0.9%[39.9 µM] | -4.6% | -5.6% | . | .
S=c1[nH]nc(COc2ccccc2)n1/N=C/C=C/c1ccccc1 | 5.6% | 5.01µM* | -14.3% | -12.3% | 0.0
O=[N+]([O-])c1ccccc1S(=O)(=O)N1CCN(Cc2cc3c(cc2O)OCO3)CC1 | -2.1% | . | 1.89µM* | -25.8%[46 µM] | .
CC(=O)N1CCN(c2ccc(S(C)(=O)=O)cc2[N+](=O)[O-])CC1 | -1.9% | . | 5.1% | -6.6%[46 µM] | .
CC(=O)N1CC=CC1(CC(C)C)C(=O)O (stereo not drawn) | 0.0% | -4.2% | 5.1% | . | .
CC(C)Cc1nnc(NC(=O)Cc2cccs2)s1 | -2.9% | . | ? | ? | .
Cc1ccccc1-c1ccc2ncnc(N3CCOCC3)c2c1 | . | . | 22.4µM* | ? | .
CCn1c(SCC(=O)N2CCOCC2)nc2c(c1=O)SC(C)C2 (stereo not drawn) | 0.4% | -11.1% | 1.6% | -0.3% | -100.0*
Nc1nc(-c2ccc([N+](=O)[O-])cc2)cs1 | . | . | -6.3% | -4.5% | 55.5
O=C(CSC1=NCCS1)NC1CCCCC1 | 9.1% | ? | 2.1% | 10.3% | 17.9
CCOC(=O)c1[nH]c2ccc(Br)cc2c1NC(=O)CCN1CCC(C)CC1 | 0.2% | -14.9% | 11.2µM* | -5.5% | 13.6
CCCCN1CC(COc2ccccc2)OC1=O (stereo not drawn) | -6.4% | -10.2% | -3.5% | 10.7% | 4.9
COc1ccc(NC(=O)c2cc([N+](=O)[O-])ccc2O)cc1 | 7.94µM* | . | 4.3% | -8.2%[46 µM] | .
Cc1ccc(C2C3=C(CC(C)(C)CC3=O)Nc3[nH]c(=S)[nH]c(=O)c32)cc1 (stereo not drawn) | 2.1% | 17.8µM* | -0.3% | -8.9% | ?
CC(C)(C)c1ccc(CN2N=Nc3ccccc3S2(=O)=O)cc1 | -1.7% | ? | 22.4µM* | ? | 2.8
SMILES | Luc counter | HPGD inh | ALDH1A1 inh | LMNA splice mod | PNC inhibitor
COc1ccc(C(CNC(=O)c2ccc(S(=O)(=O)N(C)C)cc2)N2CCCCC2)cc1 (stereo not drawn) | 2.2% | . | 10µM* | -4.3%[46 µM] | .
COc1ccc(C(=O)CSc2nnc(NC(=O)C3CC(=O)N(c4ccccc4C)C3)s2)cc1 (stereo not drawn) | 3.8% | -11.7% | 11.2µM* | -12.4% | 13.4
C=CCCCCCC | . | -2.1% | -4.5% | . | .
N#CC(=C(/N)Sc1ccccc1N)/C(C#N)=C(/N)Sc1ccccc1N | 1.0% | 28.2µM* | . | . | .
O=C(c1ccc(Br)o1)N1CCc2ccccc21 | ? | . | -19.8% | ? | .
COc1ccc2c(CC(=O)Nc3ccc(OC)c(NS(=O)(=O)c4ccc(F)cc4)c3)coc2c1 | 0.9% | -16.2% | ? | ? | -126.8*
COc1cc([N+](=O)[O-])ccc1NC(=O)C[n+]1ccccc1 | 1.5% | -4.0% | 14.1µM* | 1.5% | -1.0
O=C(CSc1cccc[n+]1[O-])Nc1cc(S(=O)(=O)N2CCOCC2)ccc1Cl | -0.5% | -10.8% | -12.5% | -6.9% | -88.3*
COc1cccc(NC(=O)CCN2C(=O)c3ccc([N+](=O)[O-])cc3C2=O)c1 | 1.2% | . | -4.9% | . | .
NC(=O)C1C(c2ccccc2)=C1c1ccccc1 | 2.2% | 1.3% | 14.1% | ? | -126.5*
O=C(c1cc(C(F)(F)F)cc(C(F)(F)F)c1)N1CCC2(CCN(Cc3ccncc3)CC2)CC1 | -2.2% | -2.2% | 17.3% | . | .
CCn1nc(C)c2c(-c3ccccc3)cc(=O)n(C(C)C(=O)NCc3cccc(OC)c3)c21 (stereo not drawn) | . | . | . | -22.4%[46 µM] | .
FC(F)(F)c1cccc(NC(=S)NCc2ccccc2)c1 | -1.6% | 28.2µM* | 7.0% | 11.9% | 15.1
CCC(O)CNC(=O)NC(=C(Cl)Cl)c1ccc(C)c(F)c1 (stereo not drawn) | 1.2% | -13.7% | 3.55µM* | ? | -2.2
COc1ccc(O[C@H]2C=C[C@@H](c3ccccc3)O[C@H]2COC(=O)NCc2cccc3ccccc23)cc1 | . | . | 5.5%[13.5 µM] | . | .
CSc1ccccc1-n1nnnc1SCC(=O)Nc1cc(C)ccc1C | -4.7% | -2.5% | 14.1µM* | -19.8% | 11.3
Cc1cc(C(=O)Nc2ccc(OCc3ccccc3)cc2)c(C)o1 | 11.2µM* | . | ? | . | .
COc1cccc(Cn2c(Oc3ccccc3)nc3c2c(=O)n(C)c(=O)n3C)c1 | -1.3% | -21.7% | 0.251µM* | -8.1% | ?
O=C(Nc1ccc(O)cc1)c1ccc2c(c1)C(=O)N(Cc1ccco1)C2=O | -0.9% | -8.9% | 14.1µM* | 2.1% | -14.7
O=C(CSc1n[nH]c(-c2ccccc2)n1)NCc1cccc(C(=O)O)c1 | -1.9% | . | 0.0% | ? | .
Cc1ccc(-n2c3c(cc(C(=O)Nc4cccc(Cl)c4)c2=O)C(=O)CC(C)(C)C3)cc1 | . | . | . | 4.0%[46 µM] | .
COc1ccc(C(NC(=O)/C=C/c2ccco2)c2ccc(OC)c(OC)c2)cc1 (stereo not drawn) | -5.1% | ? | 20µM* | ? | 1.0
COC(=O)c1c(NC(=O)c2cccnc2Cl)sc(C(=O)N(C)C)c1C | 4.4% | -24.0% | -14.3% | -9.9% | ?
CC(=O)N1[C@H](Cc2ccccc2)C=C[C@]1(C)C(=O)O | -0.3% | -13.2% | 28.2µM* | . | .
O=C(CSc1ncn[nH]1)Nc1cc(S(=O)(=O)N2CCCC2)ccc1Cl | -0.4% | . | 15.8µM* | . | .
CCCOc1ccccc1N1C(=O)CC(N2CCOCC2)C1=O (stereo not drawn) | 0.8% | -12.4% | 5.2% | 12.3% | -25.8

High-throughput results from PubChem BioAssay.
